Measurements taken from PubChem BioAssay (NCATS).
Inconclusive results are not listed. Where a call stands in place of a potency, no number is given. Unmarked numbers belong to inactive results. Calls of active or inactive are those of the source. The call rests on the fitted dose curve; in most records, active means well fitted inhibition curve with a large enough effect; inconclusive means small, poorly fitted or top-dose-only effect; inactive means no such curve, though single readings can be large or run the other way.

How the values were obtained:
[1] = test system: Zika virus NS2B-NS3 protease (unlinked complex); experiment: Primary screen GU Rhodamine qHTS for Zika virus inhibitors: Unlinked NS2B-NS3 protease assay (AID 1347159); conditions: Recombinant ZIKV NS2B-NS3 protease, Rhodamine110 substrate fluorescence; series mostly up to 107 µM; further: nearly all actives have a fitted effect of over 60% in size
In short: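 Percent inhibition came from the 15-min rise in Rhodamine110 fluorescence (1.5 microM substrate, ~15% conversion), normalized to no-inhibitor and no-enzyme wells and Hill-fitted. Unlinked protease, 25 nM, pH 8.0 Tris buffer; compounds up to 114 microM, 15-min preincubation.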

[2] = test system: Zika virus NS2B-NS3 protease (linked construct); experiment: Primary screen NINDS Rhodamine qHTS for Zika virus inhibitors (AID 1347160); conditions: purified NS2B-NS3 protease, Rhodamine110 substrate fluorescence; series mostly up to 57.1 µM; further: nearly all actives have a fitted effect of over 55% in size
In short: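 Rhodamine110-peptide cleavage (1.5 µM substrate) by 25 nM linked NS2B-NS3 enzyme at pH 8.0 (Tris, Tween 20), after 15 min RT preincubation with compounds; 15-min fluorescence change normalized to controls and Hill-fitted.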

Row | Compound | Potency [1] | Potency [2] | activity change, negative = inhibition [1] | activity change, negative = inhibition [2]
1 | Cc1cc(C)nc(SCC(=O)Nc2ncc(Cc3cccc4ccccc34)s2)n1 | inactive | inactive | – | –
2 | COC(=O)C[C@H]1[C@]2(C)C3=C(C)[C@H](c4ccoc4)C[C@H]3O[C@@H]2[C@H](O)C2[C@](C)(C(=O)OC)C=CC(=O)[C@@]21C (some centres undefined) | inactive | inactive | – | –
3 | O=C(Nc1nc2ccc([N+](=O)[O-])cc2s1)C1CCCCC1 | inactive | inactive | – | –
4 | C=C1CCC2C(C)(C(=O)O)CCCC2(C)C1CCC1=CCOC1=O (centres undefined) | inactive | inactive | – | –
5 | CCOC(=O)N1c2ccc(C(F)(F)F)cc2C(N(Cc2cc(C(F)(F)F)cc(C(F)(F)F)c2)C(=O)OC)CC1CC (centres undefined) | inactive | inactive | – | –
6 | CCCn1cc2c(nc(NC(=O)Nc3ccc(OC)cc3)n3nc(-c4ccco4)nc23)n1 | inactive | inactive | – | –
7 | O=C(CNC(=O)c1cccc(C(F)(F)F)c1)N[C@@H]1CCN(Cc2ccc(Cl)cc2)C1 | inactive | inactive | – | –
8 | N#Cc1ccc(COC[C@H]2O[C@@H](n3c(NCc4ccc(Cl)c(Cl)c4)nc4c(N)ncnc43)[C@H](O)[C@@H]2O)cc1 | inactive | inactive | – | –
9 | C=C1CC[C@@H]2[C@](C)(CO)[C@H](O)CC[C@@]2(C)[C@@H]1/C=C/C1=CCOC1=O | inactive | inactive | – | –
10 | Cc1cc2sc(NC(=O)Cc3ccccc3)nc2cc1Cl | inactive | inactive | – | –
11 | CC(=O)OC1CC(O)(C(C)C)C2C(OC(=O)c3ccc(O)cc3)C=C(C)C(=O)CC12C (centres undefined) | inactive | inactive | – | –
12 | CCNc1nc(Nc2cc(F)c(C(=O)N3CCOCC3)cc2OC)ncc1C(F)(F)F | inactive | inactive | – | –
13 | CC(C)c1cc2c(N3CCN(C4=NCC(C)(C)S4)CC3)ncnc2s1 | inactive | inactive | – | –
14 | C/C=C(\C)C(=O)OC1C(C)C2(O)C(C=C(CO)CC3(O)C(=O)C(C)=CC32)C2C(C)(C)C12OC(=O)C(C)C (centres undefined) | inactive | inactive | – | –
15 | COc1ccc2cc3c(NC(=O)c4ccco4)nn(C)c3nc2c1 | inactive | inactive | – | –
16 | O=C(NCCCn1ccnc1)c1cc(-c2ccco2)on1 | inactive | inactive | – | –

Row | Compound | Potency [1] | Potency [2] | activity change, negative = inhibition [1] | activity change, negative = inhibition [2]
17 | CCOc1ccc(CCNC(=O)c2cc3sc(Cl)cc3n2C)cc1OCC | inactive | inactive | – | –
18 | Cc1nnc(-c2ccc(-c3ccc(C(=O)Nc4ccc(O)c(N5CCN(C)CC5)c4)cc3)c(C)c2)o1 | inactive | inactive | – | –
19 | O=C(Nc1ccc2[nH]nc(-c3ccncc3)c2c1)[C@@H]1CCN(CC(=O)N2CCN(c3ccc(-c4ncccn4)cc3)CC2)C1 | inactive | inactive | – | –
20 | COc1cc(F)c(F)c(Nc2ccc(I)cc2F)c1NS(=O)(=O)C1(CC(O)CO)CC1 (centres undefined) | inactive | inactive | – | –
21 | CC(C)S(=O)(=O)NC[C@H](C)c1ccc(-c2ccc(CCNS(C)(=O)=O)cc2)cc1 | inactive | inactive | – | –
22 | CO[C@@H]1[C@H](O)CCC2(CO2)[C@H]1[C@@]1(C)O[C@@H]1CC=C(C)C (some centres undefined) | inactive | inactive | – | –
23 | COc1c(C)cnc(Cn2cc(C#CCC(C)(C)O)c3c(Cl)nc(N)nc32)c1C | inactive | inactive | – | –
24 | C=C1C(=O)O[C@@H]2[C@H]1CC[C@H](C)[C@]1(CCC(=O)O1)C2(C)O (some centres undefined) | inactive | inactive | – | –
25 | C/C=C\NC(=O)C1NC(=O)C(CC(N)=O)NC(=O)C(NC(=O)C(=O)C(C)CC)Cc2ccc(O)c(c2)-c2cccc3c2NC(=O)C3(O)C1O (centres undefined) | inactive | inactive | – | –
26 | Cn1ncc(Cl)c1-c1cc(C(=O)N[C@H](CN)Cc2ccc(F)c(F)c2)sc1Cl | inactive | inactive | – | –
27 | C=C1CO[C@@]2(O[C@H]3CC4C5CC=C6C[C@@H](O)C[C@@H](O[C@@H]7OC[C@H](O)[C@H](O[C@@H]8OC[C@@H](O)[C@H](O)[C@H]8O)[C@H]7O[C@@H]7O[C@@H](C)[C@H](OC(C)=O)[C@@H](OC(C)=O)[C@H]7OC(C)=O)[C@]6(C)C5CC[C@]4(C)[C@@H]3[C@@H]2C)[C@@H](O)[C@H]1OC1OC(C)C(O)C(O)C1O (some centres undefined) | – | – | -10.8% [at 19.1 µM] | 5.43% [at 10.7 µM]
28 | COc1cc2c(cc1OC)CN(C(=O)/C=C/c1c(-c3ccccc3)n(C)c3ncccc13)CC2 | inactive | inactive | – | –
29 | COc1cc(NC(=O)c2cc(C3CC3)on2)c(OC)cc1Cl | inactive | inactive | – | –
30 | COC(=O)CC1OC(C)C2=C(O)c3c(O)cccc3C(=O)C23OC13 (centres undefined) | inactive | inactive | – | –
31 | CC(=O)NC(C)c1cnc(-c2cnc(Oc3ccc(OC(C)C)cc3)s2)s1 (centres undefined) | inactive | inactive | – | –
32 | CC[C@@H](C)[C@@H]1OC2(C=C[C@H]1C)C[C@@H]1C[C@H](C/C=C(\C)[C@H](O[C@H]3C[C@H](OC)[C@H](O[C@H]4C[C@H](OC)[C@H](NC(C)=O)[C@H](C)O4)[C@H](C)O3)[C@H](C)/C=C/C=C3\CO[C@H]4[C@H](O)C(C)=C[C@@H](C(=O)O1)[C@@]34O)O2 (some centres undefined) | inactive | inactive | – | –
